# High-throughput results from PubChem BioAssay.
# rCAG binder – binders of r(CAG) RNA repeats, primary screen, biochemical, fluorescence. inhibition, % at 3 µM. AID 651821, 2012. r(CAG) RNA repeat, TO-PRO-1 dye displacement fluorescence. 1.3% of 370,000 active;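 active = inhibition above the plate cutoff, the mean of all test compounds on that plate plus 3 SD, cut at about 35% in these data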;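 also: 0% = DMSO alone and 100% = 100 µM mitoxantrone as full dye displacement; higher means more dye released from RNA so lower well fluorescence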
# ADAM10 inh – human ADAM10 inhibitors, primary screen, biochemical, QFRET, HTS; Disintegrin and metalloproteinase domain-containing protein 10 (Homo sapiens), O14672; recombinant ADAM10, EDANS/DABCYL FRET peptide cleavage, 3 h; inhibition, % at 7 µM; 0.62% of 370,000 active; AID 720582, 2013;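 active = inhibition above a per-campaign cutoff equal to the mean of compounds falling between control-based bounds plus 3 SD, cut at about 20% in these data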;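 also: 0% = DMSO wells while the 100% control is not disclosed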
# ADAM17 inh – ADAM17 inhibitors, primary screen, biochemical, QFRET | recombinant ADAM17, EDANS/DABCYL FRET peptide cleavage | Disintegrin and metalloproteinase domain-containing protein 17 (Homo sapiens), P78536 | inhibition, % at 6.95 µM | 0.83% of 370,000 active;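 active = inhibition above the mean of compounds lying between control limits plus 3 SD, set per campaign, cut at about 8.5% in these data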;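 also: 0% = DMSO-only wells as the low control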
# AHR act – AHR activators, primary screen, cell-based, luminescence, luciferase reporter, human | 2.5% of 320,000 active | AID 2796, 2010 | activation, % at 5 µM | AHR-responsive luciferase reporter cells; in the data active = activation above about 47%;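 also: 0% = vehicle wells and 100% = reference agonist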
# proKLK7 act – proKLK7 zymogen activators, primary screen, biochemical, fluorescence intensity; AID 652039, 2013; activation, % at 7 µM; purified proKLK7, EDANS-DABCYL substrate fluorescence; 100% is mature enzyme control, 0% vehicle; 0.9% of 370,000 active; Kallikrein-7 (Homo sapiens), P49862;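 active = activation above the mean of all tested compounds plus 3 SD, computed per campaign excluding outliers beyond control limits, cut at about 13% in these data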
# Target sequence (P49862 whole entry, looked up): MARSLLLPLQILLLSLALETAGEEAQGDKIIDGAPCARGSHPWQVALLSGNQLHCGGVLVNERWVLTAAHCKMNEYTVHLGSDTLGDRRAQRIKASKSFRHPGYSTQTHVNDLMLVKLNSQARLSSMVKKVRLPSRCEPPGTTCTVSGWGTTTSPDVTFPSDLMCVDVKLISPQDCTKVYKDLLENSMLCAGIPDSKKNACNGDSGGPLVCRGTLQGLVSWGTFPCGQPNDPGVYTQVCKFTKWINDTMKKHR
# GRIN3A LBD mod – binders of NR3A ligand-binding domain, primary screen, biophysical, differential scanning fluorimetry, uHTS. Glutamate receptor ionotropic, NMDA 3A (GRIN3A) ligand-binding domain. NR3A LBD differential scanning fluorimetry, Tm shift; 0% = protein alone, 100% = glycine-bound protein. 2.5% of 340,000 active. Tm shift relative to glycine control, % at 25 µM;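 active = melting temperature shift of at least 10% of the positive control shift, at one fixed dose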
# * = called active by the depositor; / = not tested or not shown. In the library only some 7% were active in any assay of this set; here they are far more common.
SMILES,rCAG binder,ADAM10 inh,ADAM17 inh,AHR act,proKLK7 act,GRIN3A LBD mod
Cc1cccc2c(=O)cc(C)n(Cc3ccccc3)c12,-1,2,5,6,0,12*
O=C(CCN1C(=O)/C(=C/c2ccc(Cl)cc2)SC1=S)Nc1cccc(C(=O)O)c1,6,-1,-2,-1,0,-9
C[C@@H]1O[C@@H](O[C@@H]2[C@@H](O)[C@H](OCCc3ccc(O)c(O)c3)O[C@H](CO)[C@H]2OC(=O)/C=C/c2ccc(O)c(O)c2)[C@H](O)[C@H](O)[C@H]1O,8,-12,-3,0,-4,2
CC(C)N1Cc2nnn(Cc3ccccc3)c2-c2ccccc2S1(=O)=O,-1,5,1,/,-1,/
CC1(C)SC(=S)N(NC(=O)Nc2ccccc2)C1N(O)C(=O)Nc1cccc2ccccc12 (configuration not stated),7,-21,-6,11,-1,21*
COc1ccc(-n2c(=S)[nH]c3cc(C(=O)NCc4cccnc4)ccc3c2=O)c(OC)c1,5,1,0,2,-1,1
CN(CC(=O)Nc1ccc(OC(F)(F)F)cc1)C(=O)Cc1c(Cl)cccc1Cl,-1,-7,-2,6,0,5
O=C(Nc1ccccc1)Nc1nnc(Cc2ccc([N+](=O)[O-])cc2)s1,16,-4,-3,7,0,16*
COc1ccc(-c2nc3ncccc3o2)cc1NC(=O)c1ccco1,5,-2,-5,76*,-1,1
COc1ccc(-n2c(SCC(=O)Nc3ccc(Oc4ccccc4)cc3)nnc2-c2ccco2)cc1,10,5,2,/,0,/
CCCCNC(=O)C1C(c2ccc(C(F)(F)F)cc2)=Nc2ccccc2N1C(=O)c1cccc2ccccc12 (configuration not stated),13,-5,-2,/,0,/
Cc1ccc(NC(=O)CN2C(=O)S/C(=C\c3ccc(C(=O)O)cc3)C2=O)cc1,1,-5,-2,0,1,-2
CN(C)S(=O)(=O)c1cc(NC(=O)[C@H](Cc2ccccc2)N2C(=O)c3ccccc3C2=O)ccc1Cl,13,8,2,71*,0,-6
O=C(Nc1ccc(Nc2ccccc2)cc1)c1ccc(Cl)cc1[N+](=O)[O-],12,17,8,0,0,12*
CCOC(=O)c1sc(=S)n(C)c1NC(=O)c1ccccc1,4,9,5,-1,0,16*
Cc1nc(NCCNC(=O)c2ccco2)c2c(C)c(C)sc2n1,4,-28,-9,27,0,14*
O=C(COc1ccc(F)cc1)Nc1nc2c(s1)CCCC2,-4,3,-2,-2,0,14*
Cc1ccc(NC(=O)CN(C)Cc2ccc(Cl)cc2)cc1,-3,7,8.8*,0,0,3
Cc1ccc(NC(=S)N/N=C/c2ccc(Cl)c([N+](=O)[O-])c2)cc1,3,8,3,7,0,22*
COc1ccccc1N1CCN(C(=O)c2cc3c(C)nn(-c4ccccc4)c3s2)CC1,6,0,2,/,0,/
CC(=O)c1cccc(NC(=S)Nc2cccc3ccccc23)c1,4,-169,-59,54*,-10,-2
NS(=O)(=O)c1ccc(NC(=O)CSc2nnc(Cc3cccs3)n2-c2ccccc2)cc1,5,-1,-5,0,0,10*
C#CCNC(=O)C[C@H]1C[C@@]2(C(=O)OC)C(=C[C@H](C(C)C)O[C@@H]2C2CC2)N(Cc2ccccc2)C1=O,-1,0,-4,/,1,/
COC(=O)Nc1ccc2c(c1)ncn2C1CCCCC1,-3,-9,-4,66*,1,1
Cc1ccc(S(=O)(=O)N[C@H](C(=O)Oc2ccc3c(C(F)(F)F)cc(=O)oc3c2)c2ccccc2)cc1,/,/,/,-1,/,-7
SMILES,rCAG binder,ADAM10 inh,ADAM17 inh,AHR act,proKLK7 act,GRIN3A LBD mod
FC(F)Oc1ccc(NC(=S)NC23CC4CC(CC(C4)C2)C3)cc1,-3,9,7,1,0,12*
COc1ccccc1C(=O)Nc1cc(C)ccc1NC(=O)c1ccco1,-6,-9,0,65*,1,4
Cn1c(-c2nnn(-c3ccc(F)cc3)n2)cc2ccccc21,12,-10,-8,69*,1,/
O=[N+]([O-])c1cc(/C=N/NC(=S)Nc2ccccc2Cl)ccc1Cl,26,11,0,16,0,18*
COC(=O)CC1=NC(=O)CS1,0,5,3,4,1,11*
COc1cc2oc(=O)c(Br)c(C)c2c(OC)c1OC,0,-2,-1,-11,-1,0
CN(CC(=O)Nc1cccc(F)c1)CC(=O)Nc1cccc(S(=O)(=O)N2CCCCC2)c1,4,-2,2,4,1,-4
Cc1ccc(Oc2ccc3c(c2)C(=O)N(c2ccc(S(=O)(=O)Nc4nccs4)cc2)C3=O)cc1,61*,-3,-1,-4,0,1
COC(=O)CN1CCN(C(=O)c2csc3ccccc23)CC1,6,-2,0,/,1,/
Cc1cccc(C)c1OCCCN1CCCC1,2,3,0,2,0,0
COc1ccccc1-n1c(=O)oc2ccc(Cl)cc2c1=O,1,-85,-23,68*,7,0
CCN(CC)C(=O)CC[C@H]1CC[C@]2(CCCN(Cc3ccncc3)C2)O1,0,1,2,/,1,/
CCCSc1nsc(NC(=O)CC)n1,-2,1,1,2,0,-1
CC1(C)CC(=O)N(CC(=O)N2CCN(c3cccc(C(F)(F)F)c3)CC2)c2ccccc2S1(=O)=O,3,-10,-3,/,0,/
COc1ccc(/C=N/Nc2cc(N(C)C)nc(N(C)C)n2)cc1,-1,-4,1,49*,0,-9
COc1ccc(Cl)cc1N(CC(=O)Nc1ccc2c(c1)OCO2)S(C)(=O)=O,-3,-2,0,76*,0,-1
COc1ccc(-c2nn3c(-c4n[nH]c5c4CCC5)nnc3s2)cc1,16,-4,1,/,-1,/
CCOc1ncccc1C(=O)Nc1nc(C(C)(C)C)cs1,-5,2,5,59*,-1,-2
